Assay results published in PubChem BioAssay.
Calls of active or inactive are those of the source.

Tests used:
[1] = system: Human papillomavirus type 1a protein E7 (residues 44-93); assay: small molecules binding HPV E7 44-93 – biochemical, small-molecule microarray, residues 44-93, 635 nm fluorescence, primary screen (AID 1108); conditions: fluorescence 635 nm, higher = more signal;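 also: E7 fragment applied at 1 µg/mL in TBST for 1 h at 4 C; score combines spot fluorescence with its signal to noise ratio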
[2] = hepatitis C replication reporter changes, two-sided – Huh7 cells, luciferase reporter, HCV replication inhibitor project, primary screen (AID 1109); conditions: Huh7 HCV replicon luciferase reporter, 48 h; higher = more signal;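 also: huh7 hepatoma cells harbouring a luciferase neomycin HCV replicon reporter; luciferase luminescence as measure of HCV replicon replication; test concentration not given here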
[3] = biological target: Left-right determination factor 2 (Homo sapiens) (UniProt O00292); assay: small molecules binding LEFTY2 protein – biochemical, small-molecule microarray, 635 nm fluorescence scan, primary screen (AID 1110); conditions: higher = more signal
[4] = biological target: Calmodulin-1 (Homo sapiens) (UniProt P0DP23); assay: small molecules binding calmodulin-1 with EGTA – biochemical, small-molecule microarray, Cy5-labelled CALM1, profiling panel (AID 1111); conditions: Cy5-CALM1 binding fluorescence, higher = more signal;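 also: labelled calmodulin applied in Tris saline Tween buffer holding calcium plus EGTA and DTT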
[5] = biological target: Calmodulin-1 (Homo sapiens) (UniProt P0DP23); assay: small molecules binding Ca-loaded calmodulin-1 – biochemical, small-molecule microarray, Cy5-labelled CALM1, plus calcium, artefact control for SMM control-protein annotation, profiling panel (AID 1112); conditions: Cy5-CALM1 binding fluorescence, higher = more signal;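 also: score merges spot fluorescence with signal to noise from triplicate slides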
[6] = probe aWnt5a binding to arrayed compounds – biochemical, biotinylated probe, 635/667 nm fluorescence, primary screen (AID 1113); conditions: small-molecule microarray, higher = more signal;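 also: score merges 667 nm fluorescence intensity with signal-to-noise per printed feature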
[7] = probe aShh binding to arrayed compounds – biochemical, biotinylated probe, 635/667 nm fluorescence, primary screen (AID 1114); conditions: small-molecule microarray, higher = more signal;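 also: probe is biotin-labelled aShh protein from a stem cell growth factor screen; measures binding of labelled protein to compounds printed on the slide; score merges feature fluorescence at 667 nm with signal-to-noise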
[8] = probe aNog binding to arrayed compounds – biochemical, biotinylated probe, 635/667 nm fluorescence, primary screen (AID 1115); conditions: small-molecule microarray, higher = more signal;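 also: probe is biotinylated aNog protein used at 0.15 µg/mL for 1 h at 4 C; z-score combines 667 nm fluorescence of each spot with its signal to noise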
[9] = biological target: Torsin-1A-interacting protein 1 (Homo sapiens) (UniProt Q5JTV8); assay: compound microarray binding of lysate hLAP1 – cell lysate, small-molecule microarray, COS7 lysate, 635/667 nm fluorescence, primary screen (AID 1116); conditions: 635 nm fluorescence, higher = more signal
[10] = biological target: Alpha-bungarotoxin (Bungarus multicinctus) (UniProt P60615); assay: compounds binding labelled alpha-BTX control protein – biochemical, small-molecule microarray, Alexa647 label, 635/667 nm fluorescence, artefact control for SMM control protein annotation, profiling panel (AID 1117); conditions: alpha-BTX-A647 binding fluorescence, higher = more signal
Albumin (Bos taurus) = Albumin (Bos taurus) (UniProt P02769); assay: compounds binding labelled BSA control protein – biochemical, small-molecule microarray, Alexa647 label, 635/667 nm fluorescence, artefact control for SMM control protein annotation, profiling panel (AID 1118); conditions: BSA-A647 binding, fluorescence 635 nm, higher = more signal;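 also: score merges 667 nm emission intensity and signal-to-noise per printed compound spot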
[11] = probe aXIP binding to arrayed compounds – biochemical, NeuroSMM set, 635/667 nm fluorescence, primary screen (AID 1119); conditions: small-molecule microarray, higher = more signal, called active from +8 up or from −8 down;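 also: probe is the protein aXip251-270 applied at 1 µg/mL to compound-printed slides; binding of probe to printed compounds measured as 667 nm fluorescence plus signal to noise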
[12] = probe aNOTCH3 binding on compound microarray – biochemical, small-molecule microarray, 635/667 nm fluorescence, primary screen (AID 1120); conditions: higher = more signal;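 also: probe is a biotin-tagged antibody raised against NOTCH3 rather than NOTCH3 protein; score merges spot fluorescence near 667 nm with spot signal to noise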
[13] = probe aNOTCH2 binding on compound microarray – biochemical, small-molecule microarray, 635/667 nm fluorescence, primary screen (AID 1121); conditions: higher = more signal;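 also: score merges feature fluorescence read at 667 nm with its signal to noise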
[14] = biological target: Carbonic anhydrase 2 (Homo sapiens) (UniProt P00918); assay: compounds binding carbonic anhydrase 2 – biochemical, small-molecule microarray, Alexa647-labelled CAII, profiling panel (AID 1122); conditions: CAII-A647 binding fluorescence, higher = more signal
[15] = COS7 lysate on small-molecule microarray, probe aHis, 635 nm (AID 1123); conditions: COS7 cell lysate, fluorescence, higher = more signal;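 also: z-score combines 667nm fluorescence intensity with signal-to-noise per printed compound spot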
[16] = probe aLAP1 signal on lysate-treated microarray – cell lysate, small-molecule microarray, COS7 lysate, primary screen (AID 1124); conditions: probe aLAP1, fluorescence, higher = more signal;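 also: lysate comes from COS7 cells expressing LAP1 and is applied at 0.3 µg/mL; score merges spot fluorescence near 667 nm with signal-to-noise over triplicate slides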
Sam68 (KHDRBS1) = assay: compounds binding KHDRBS1 protein – biochemical, small-molecule microarray, 635 nm fluorescence, primary screen (AID 1125); conditions: higher = more signal;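 also: score merges 667 nm channel intensity with signal to noise over triplicate slides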
[17] = system: Chordin-like protein 2 (CHRDL2); assay: compounds binding chordin-like 2 – biochemical, small-molecule microarray, 635 nm fluorescence, primary screen (AID 1126); conditions: fluorescence 635 nm, higher = more signal;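 also: printed compound slides probed with Chrdl2 protein at 4 µg/mL for 1 h at 4 C; score merges 667 nm emission intensity with signal to noise over three replicate slides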
[18] = biological target: Concanavalin-A (Canavalia ensiformis) (UniProt P02866); assay: compounds binding concanavalin A lectin – biochemical, small-molecule microarray, Alexa647 label, 635 nm, artefact control for SMM control protein annotation, primary screen (AID 1127); conditions: ConA-A647 binding fluorescence, higher = more signal;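 also: z combines 667 nm emission intensity with signal-to-noise across three replicate slides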
Chain of Concanavalin-A (Canavalia ensiformis) (P02866 whole entry, looked up): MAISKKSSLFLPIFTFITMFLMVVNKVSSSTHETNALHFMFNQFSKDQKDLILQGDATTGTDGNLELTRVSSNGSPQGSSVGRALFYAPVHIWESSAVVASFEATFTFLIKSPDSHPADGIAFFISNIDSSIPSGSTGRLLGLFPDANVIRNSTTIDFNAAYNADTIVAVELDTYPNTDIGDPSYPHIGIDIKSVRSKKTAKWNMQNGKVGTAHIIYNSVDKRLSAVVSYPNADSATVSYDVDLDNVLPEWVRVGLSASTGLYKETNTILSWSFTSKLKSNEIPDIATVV

Chain of Torsin-1A-interacting protein 1 (Homo sapiens) (Q5JTV8 whole entry, looked up): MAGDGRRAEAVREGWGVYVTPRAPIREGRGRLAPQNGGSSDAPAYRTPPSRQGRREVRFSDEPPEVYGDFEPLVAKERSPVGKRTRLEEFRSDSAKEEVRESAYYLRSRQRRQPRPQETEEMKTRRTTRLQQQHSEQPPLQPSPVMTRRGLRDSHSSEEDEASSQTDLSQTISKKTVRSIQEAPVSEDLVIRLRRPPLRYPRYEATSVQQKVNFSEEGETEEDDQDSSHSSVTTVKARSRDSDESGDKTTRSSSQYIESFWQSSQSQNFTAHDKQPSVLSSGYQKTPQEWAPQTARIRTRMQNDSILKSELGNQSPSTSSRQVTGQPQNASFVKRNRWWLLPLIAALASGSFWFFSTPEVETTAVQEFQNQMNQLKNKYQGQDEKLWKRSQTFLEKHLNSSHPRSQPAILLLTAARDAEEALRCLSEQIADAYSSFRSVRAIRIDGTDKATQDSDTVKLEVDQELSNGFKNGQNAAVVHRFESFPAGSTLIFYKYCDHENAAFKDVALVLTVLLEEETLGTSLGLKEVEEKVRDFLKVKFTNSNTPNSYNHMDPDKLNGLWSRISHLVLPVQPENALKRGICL
Chain of Alpha-bungarotoxin (Bungarus multicinctus) (P60615 whole entry, looked up): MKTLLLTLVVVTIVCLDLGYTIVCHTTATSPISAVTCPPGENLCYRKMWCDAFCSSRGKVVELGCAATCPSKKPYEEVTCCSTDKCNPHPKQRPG
Chain of Left-right determination factor 2 (Homo sapiens) (O00292 whole entry, looked up): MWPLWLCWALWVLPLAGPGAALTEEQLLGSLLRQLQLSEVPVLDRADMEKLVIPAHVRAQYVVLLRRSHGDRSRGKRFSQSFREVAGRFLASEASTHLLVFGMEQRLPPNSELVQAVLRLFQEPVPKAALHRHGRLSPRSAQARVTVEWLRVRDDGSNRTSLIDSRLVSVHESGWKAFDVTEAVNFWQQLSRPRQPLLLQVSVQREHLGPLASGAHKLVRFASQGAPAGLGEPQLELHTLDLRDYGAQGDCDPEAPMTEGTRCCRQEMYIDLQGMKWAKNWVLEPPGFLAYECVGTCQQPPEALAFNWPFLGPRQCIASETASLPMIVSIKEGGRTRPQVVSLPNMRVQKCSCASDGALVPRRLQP
Chain of Albumin (Bos taurus) (P02769 whole entry, looked up): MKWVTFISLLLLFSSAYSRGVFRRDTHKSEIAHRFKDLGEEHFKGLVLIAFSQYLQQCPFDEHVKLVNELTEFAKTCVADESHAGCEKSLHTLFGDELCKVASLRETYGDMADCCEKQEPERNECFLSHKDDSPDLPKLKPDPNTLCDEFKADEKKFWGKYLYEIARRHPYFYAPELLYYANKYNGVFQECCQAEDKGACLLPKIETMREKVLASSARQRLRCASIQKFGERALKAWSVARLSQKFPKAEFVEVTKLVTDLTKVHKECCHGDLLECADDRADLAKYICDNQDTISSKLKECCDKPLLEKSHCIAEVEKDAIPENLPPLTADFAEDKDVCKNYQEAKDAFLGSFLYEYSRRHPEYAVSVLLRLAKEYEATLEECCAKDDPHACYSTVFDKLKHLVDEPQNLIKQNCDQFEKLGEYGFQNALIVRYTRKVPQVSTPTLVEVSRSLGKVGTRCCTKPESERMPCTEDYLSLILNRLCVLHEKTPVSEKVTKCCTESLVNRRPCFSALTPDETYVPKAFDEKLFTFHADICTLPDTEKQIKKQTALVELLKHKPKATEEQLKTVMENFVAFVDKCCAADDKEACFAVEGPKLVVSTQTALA

Structure (SMILES)	composite z-score [1]	z-score [2]	composite z-score [3]	composite z-score [4]	composite z-score [5]	composite z-score [6]	composite z-score [7]	composite z-score [8]	composite z-score [9]	composite z-score [10]	composite z-score (Albumin (Bos taurus))	composite Z-score [11]	composite z-score [12]	composite z-score [13]	composite z-score [14]	composite z-score [15]	composite z-score [16]	composite z-score (Sam68 (KHDRBS1))	composite z-score [17]	composite z-score [18]
CCOC(=O)[C@H](CC(C)C)NC(=O)CCC1CC(OC(=O)NCCc2ccc(F)cc2)CC2(CCCC(COC(=O)NCC3CCCCC3)O2)O1 (stereo not given in full)	0.723	-1.11	0.351	0.255	-0.622	-0.19	-0.0362	-0.45	0.627	0.596	0.424	0.2 (inactive)	0.119	-0.203	0.255	2.11	0.0165	0.986	0.618	1.07
CO[C@@H]1COC(=O)[C@@H](C)NC(=O)CC=C[C@@H](C)[C@H](NS(=O)(=O)c2ccc(C)cc2)COC(=O)[C@H](C)NC(=O)CC=C[C@H]1C	-0.0926	0.0975	0.765	-1.74	-1.94	-0.0045	-0.0709	-0.433	0.392	-0.744	-1.05	1.05 (inactive)	-0.0647	-0.184	-0.333	-0.634	-0.192	0.643	1.16	-1.05
COC(=O)[C@H]1O[C@@H](c2c(OC)c(OC)c(C)c(OC)c2OC)[C@H](C)[C@@H](O)[C@H]1C	1.08	0.155	0.685	-0.112	-0.421	-0.157	-0.0769	0.0947	0.407	0.101	0.354	0.0421 (inactive)	0.0414	-0.0349	0.0615	1.04	-0.203	1.28	0.31	0.86
CO[C@@H]1COC(=O)[C@@H]2CCCN2C(=O)[C@@H](C)COC(=O)CC=C[C@H]1C	1.04	-0.913	0.861	-0.149	-0.439	-0.147	0.284	0.0453	0.378	0.234	0.0417	-0.235 (inactive)	-0.0362	-0.14	0.299	0.148	0.0496	1.2	0.695	0.325
COc1cccc([C@H]2Oc3ccc(OC)cc3C(=NOC(C)CN3CCCCc4nc(C)c(C)cc43)[C@@H]2O)c1 (stereo not given in full)	-0.168	-2.48	0.321	0.147	-0.861	-0.148	0.151	-0.219	0.29	0.385	0.604	-0.352 (inactive)	0.0876	-0.106	0.293	0.47	-0.456	0.523	0.267	0.653
